Assay [1] in a line: NCI Yeast Anticancer Drug Screen. Data for the rad50 strain (AID 155).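 Also: 0% = growth of vehicle-only cultures of the same strain.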 Particulars: S. cerevisiae rad50 strain growth inhibition, active compounds read high. Put shortly:
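Readout: growth inhibition relative to vehicle-treated cultures. Compound exposure was carried out in a genetically defined yeast strain deficient in DNA damage repair.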

Assay [2] is described as follows: NCI Yeast Anticancer Drug Screen. Data for the mec2-1 strain (AID 157). Particulars: S. cerevisiae mec2-1 strain, active compounds read high. Put shortly: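 Using mec2-1 yeast: add compound, measure growth, express inhibition versus vehicle-treated cultures.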
A short description of assay [3]: NCI Yeast Anticancer Drug Screen. Data for the sgs1 mgt1 strain (AID 161).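 Also: 0% = growth of cultures given vehicle only.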 The note with it: S. cerevisiae sgs1 mgt1 strain, active compounds read high. Put shortly:
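Compounds are added to genetically altered yeast, and growth is compared with cultures given vehicle alone to give percent inhibition.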

The nature of assay [4]: NCI Yeast Anticancer Drug Screen. Data for the cln2 rad14 strain (AID 165).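 Also: 0% = growth equal to vehicle treated cultures.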 Particulars: S. cerevisiae cln2 rad14 strain, active compounds read high. Put shortly: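 Yeast strain cln2 rad14, bearing defects in cell cycle control and DNA repair, serves as the test system; values reflect growth inhibition compared with vehicle.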
Assay [5] is described as follows: NCI Yeast Anticancer Drug Screen. Data for the bub3 strain (AID 167). Particulars: S. cerevisiae bub3 mutant strain, active compounds read high. Put shortly: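 Readout: yeast growth inhibition, expressed relative to vehicle-only wells. The test organism is a mutant strain from a panel with lesions in DNA repair or checkpoint genes.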
Assay [6] can be described thus: NCI Yeast Anticancer Drug Screen. Data for the mlh1 rad18 strain (AID 175). Particulars: S. cerevisiae mlh1 rad18 strain growth inhibition, active compounds read high. Put shortly: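 Steps: expose repair-defective yeast to compound; measure growth; express inhibition against vehicle-treated controls.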
The mark [7] stands for this setting: at 5.0 µM (retest, dose inferred, filed as 0.5).
The mark [8] stands for this setting: at 50.0 µM (retest, dose inferred, filed as 5.0).

Compounds without any hit were thinned out: in the full panel of roughly 79,000, 15% have a hit. Unmarked numbers belong to inactive results. Active and inactive are the calls of the source. Rule as the data show it: active = growth inhibition above about 70%; inactive = the rest.

Turning to `CN(C)CCCCN1c2ccccc2Sc2ccc(C(=O)c3ccccc3)cc21`, the growth inhibition in assay [1] (setting [7]) is 0%; in assay [1] (setting [8]) it was 65%; in assay [1] (at 50.0 µM), 99.8% (active); in assay [2] (setting [7]), -2%; in assay [2] (setting [8]), 81% (active); in assay [2] (at 50.0 µM), 99.8% (active). Besides, the growth inhibition in assay [3] (setting [7]) was 3%; in assay [3] (setting [8]) it was 79% (active); in assay [3] (at 50.0 µM), 99.8% (active); in assay [4] (setting [7]), 2%; in assay [4] (setting [8]) it was 70% (active); in assay [4] (at 50.0 µM) it was 99.3% (active). The growth inhibition in assay [5] (setting [7]) is 4%; in assay [5] (setting [8]), 77% (active); in assay [5] (at 50.0 µM) it was 99.7% (active); in assay [6] (setting [7]) it was 0%; in assay [6] (setting [8]), 82% (active); in assay [6] (at 50.0 µM), 99.6% (active).
Consider `COc1ccc(C(=O)C(c2ccc(OC)cc2)C2(O)C(=O)Nc3c(Cl)cc(Cl)cc32)cc1` (configuration not stated), for which the growth inhibition in assay [1] (setting [7]) was 37%; in assay [1] (setting [8]) it was 37%; in assay [1] (at 50.0 µM), 91% (active); in assay [2] (setting [7]) it was -20%; in assay [2] (setting [8]), -20%; in assay [2] (at 50.0 µM), 92.3% (active). In addition, the growth inhibition in assay [3] (setting [7]) is 8%; in assay [3] (setting [8]), 8%; in assay [3] (at 50.0 µM) it was 90% (active); in assay [4] (setting [7]) it was 25%; in assay [4] (setting [8]), 25%; in assay [4] (at 50.0 µM), 90.9% (active). For the same compound, the growth inhibition in assay [5] (setting [7]) was -6%; in assay [5] (setting [8]), -6%; in assay [5] (at 50.0 µM), 90.7% (active); in assay [6] (setting [7]) it was -18%; in assay [6] (setting [8]), -18%; in assay [6] (at 50.0 µM), 90.7% (active).
Consider `O=c1[nH]n(CCc2ccccn2)c(=O)c(Cl)c1Cl`, for which the growth inhibition is -5% in assay [1] (setting [7]); -5% in assay [1] (setting [8]); 9.25% in assay [1] (at 50.0 µM); -9% in assay [2] (setting [7]); -1% in assay [2] (setting [8]); 1.95% in assay [2] (at 50.0 µM). Moreover, the growth inhibition in assay [3] (setting [7]) was -3%; in assay [3] (setting [8]), -26%; in assay [3] (at 50.0 µM), 12.4%; in assay [4] (setting [7]) it was 2%; in assay [4] (setting [8]) it was 6%; in assay [4] (at 50.0 µM), -6.2%. The growth inhibition is 2% in assay [5] (setting [7]); 7% in assay [5] (setting [8]); -11.2% in assay [5] (at 50.0 µM); -17% in assay [6] (setting [7]); 13% in assay [6] (setting [8]); -17.2% in assay [6] (at 50.0 µM).
With `Oc1ccc2c(c1)Cc1cc(Br)ccc1-2`, the growth inhibition in assay [1] (setting [7]) is 3%; in assay [1] (setting [8]) it was 99% (active); in assay [1] (at 50.0 µM), 98.5% (active); in assay [2] (setting [7]), -6%; in assay [2] (setting [8]), 99% (active); in assay [2] (at 50.0 µM) it was 98.9% (active). In addition, the growth inhibition was 7% in assay [3] (setting [7]); 80% (active) in assay [3] (setting [8]); 98.6% (active) in assay [3] (at 50.0 µM); -5% in assay [4] (setting [7]); 99% (active) in assay [4] (setting [8]); 97.8% (active) in assay [4] (at 50.0 µM). Also, the growth inhibition in assay [5] (setting [7]) was 24%; in assay [5] (setting [8]) it was 99% (active); in assay [5] (at 50.0 µM), 98.5% (active); in assay [6] (setting [7]), -11%; in assay [6] (setting [8]), 99% (active); in assay [6] (at 50.0 µM), 98.2% (active).
On to `CCCCCCCCN/N=C(/C)CCCCCO`, for which the growth inhibition in assay [1] (setting [7]) was -6%; in assay [1] (setting [8]), 4%; in assay [1] (at 50.0 µM), -14.2%; in assay [2] (setting [7]), 4%; in assay [2] (setting [8]) it was 9%; in assay [2] (at 50.0 µM), -11.8%. In addition, the growth inhibition in assay [3] (setting [7]) is 1%; in assay [3] (setting [8]), 1%; in assay [3] (at 50.0 µM), -12.7%; in assay [4] (setting [7]) it was -67%; in assay [4] (setting [8]), -2%; in assay [4] (at 50.0 µM), 22.8%. The growth inhibition is 1% in assay [5] (setting [7]); -80% in assay [5] (setting [8]); 15.9% in assay [5] (at 50.0 µM); -1% in assay [6] (setting [7]); -12% in assay [6] (setting [8]); -23.6% in assay [6] (at 50.0 µM).
With `S=C(Nc1ccccc1)N(Cc1ccccc1)c1ccccc1`, the growth inhibition in assay [1] (setting [7]) was -7%; in assay [1] (setting [8]), 51%; in assay [1] (at 50.0 µM) it was 62%; in assay [2] (setting [7]), 10%; in assay [2] (setting [8]), 57%; in assay [2] (at 50.0 µM), 28.6%. The growth inhibition in assay [3] (setting [7]) is -7%; in assay [3] (setting [8]) it was 50%; in assay [3] (at 50.0 µM), 46.2%; in assay [4] (setting [7]) it was -8%; in assay [4] (setting [8]), 8%; in assay [4] (at 50.0 µM), 32.5%. Besides, the growth inhibition in assay [5] (setting [7]) is 3%; in assay [5] (setting [8]) it was 42%; in assay [5] (at 50.0 µM) it was 65.9%; in assay [6] (setting [7]) it was 4%; in assay [6] (setting [8]) it was 72% (active); in assay [6] (at 50.0 µM), 48.7%.
Turning to `CCn1c(O)c(C=Nc2ccccc2)s/c1=N/Nc1nc(-c2ccc(O)c(O)c2)cs1`, the growth inhibition in assay [1] (setting [7]) is 0%; in assay [1] (setting [8]) it was 21%; in assay [1] (at 50.0 µM), 57%; in assay [2] (setting [7]), -22%; in assay [2] (setting [8]), 1%; in assay [2] (at 50.0 µM), 48.4%. Moreover, the growth inhibition was -6% in assay [3] (setting [7]); 11% in assay [3] (setting [8]); 72.2% (active) in assay [3] (at 50.0 µM); -10% in assay [4] (setting [7]); 6% in assay [4] (setting [8]); 41.5% in assay [4] (at 50.0 µM). The growth inhibition in assay [5] (setting [7]) is -7%; in assay [5] (setting [8]) it was 38%; in assay [5] (at 50.0 µM), 79% (active); in assay [6] (setting [7]) it was -17%; in assay [6] (setting [8]), 25%; in assay [6] (at 50.0 µM) it was 66%.
For the compound `Nc1nc(N)c(-c2cccc(C(F)(F)F)c2)c(Cc2cccc(C(F)(F)F)c2)n1`, the growth inhibition is -2% in assay [1] (setting [7]); 98% (active) in assay [1] (setting [8]); 99.6% (active) in assay [1] (at 50.0 µM); 14% in assay [2] (setting [7]); 98% (active) in assay [2] (setting [8]); 99.3% (active) in assay [2] (at 50.0 µM). For the same compound, the growth inhibition in assay [3] (setting [7]) is -1%; in assay [3] (setting [8]) it was 98% (active); in assay [3] (at 50.0 µM), 99.3% (active); in assay [4] (setting [7]), 24%; in assay [4] (setting [8]), 91% (active); in assay [4] (at 50.0 µM), 98.9% (active). Moreover, the growth inhibition is -4% in assay [5] (setting [7]); 95% (active) in assay [5] (setting [8]); 99.2% (active) in assay [5] (at 50.0 µM); 0% in assay [6] (setting [7]); 99% (active) in assay [6] (setting [8]); 99.6% (active) in assay [6] (at 50.0 µM).
As for `Cc1ccccc1CN(C)CCO`, the growth inhibition was 0% in assay [1] (setting [7]); -8% in assay [1] (setting [8]); 65.7% in assay [1] (at 50.0 µM); -1% in assay [2] (setting [7]); 2% in assay [2] (setting [8]); 17.3% in assay [2] (at 50.0 µM). Also, the growth inhibition is 2% in assay [3] (setting [7]); 13% in assay [3] (setting [8]); 14.1% in assay [3] (at 50.0 µM); -8% in assay [4] (setting [7]); -1% in assay [4] (setting [8]); 56.8% in assay [4] (at 50.0 µM). The growth inhibition is -5% in assay [5] (setting [7]); -5% in assay [5] (setting [8]); 13.6% in assay [5] (at 50.0 µM); -5% in assay [6] (setting [7]); -6% in assay [6] (setting [8]); 13.8% in assay [6] (at 50.0 µM).
